Assay outcomes as filed in PubChem BioAssay.
Pf growth 96h: inhibits malaria parasite growth, 96 h; 6.9% of 320,000 active; AID 504834; Potency, µM (doses to about 28.7 µM), most hits filed as inhibitors; P. falciparum luciferase reporter growth, 96 h
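Readout is luminescence from an integrated firefly luciferase in P. falciparum. Red cells, 2% hematocrit and 0.05% parasitemia final, were cultured with compound through two parasite generations (96 hours) at 37 C, 5% CO2.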
HCMV inh: human cytomegalovirus inhibition; 4.5% of 410,000 active; HFF cells, HCMV-luciferase reporter, 72 h; active compounds read low; AID 1259415; activity change, negative = inhibition, % at 57.5 µM; in the data active means activity change below about -60%; inconclusive means no clear call, values can overlap the other calls; inactive means above about -39%
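Cell-based, HFFs, 1000 cells/well, 16 h 37C; cpds in DMSO + HCMV-luc, MOI 1 PFU/cell; 72 h 37C; OneGlo luminescence after 5 min RT; norm. to buffer vs Salinomycin 10uM.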
Pf growth 48h: inhibits P. falciparum growth in the first generation, 48 h; Potency, µM (titrated, usually from 28.7 µM), usual class: inhibitors; P. falciparum luciferase growth in erythrocytes, 48 h; AID 504832; 5.9% of 310,000 active
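Here the parasites carry a stable luciferase gene and grow inside erythrocytes in Albumax-based RPMI medium with compound for one erythrocytic cycle. Activity is scored as loss of luminescent signal.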
HCV inh: HCV inhibition; Huh7.5.1 HCVcc-Cre infection, luciferase reporter, 44 h; 3.4% of 340,000 active; AID 651820; Potency, µM (doses to about 41.8 µM), hits mostly inhibitors
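Seed cells (1,000/well) for 4 h; treat with compound and infect with HCVcc-Cre, moi about 0.5. Incubate 44 h, then detect luciferase activity.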
Large screens that a line does not name were inactive. An excerpt weighted towards active compounds, which were near 13% of everything screened. Unless noted, the call rests on the fitted dose curve; in most records, active means well fitted inhibition curve with a large enough effect; inconclusive means small, poorly fitted or top-dose-only effect, or another doubt; inactive means no such curve, though single readings can be large or run the other way.

COc1ccc(Cn2c(CO)cnc2SCC(=O)NCc2ccco2)cc1	none (no result: Pf growth 96h, Pf growth 48h, HCV inh)
CN1CCN(c2ccc(Cl)cc2NC(=O)c2cccc(S(=O)(=O)N(C)C)c2)CC1	Pf growth 48h inconclusive, HCV inh inconclusive (no result: Pf growth 96h)
CCN(C(=O)CSc1nc(-c2ccccc2)no1)c1cccc(C)c1	HCMV inh -107 (no result: Pf growth 96h, Pf growth 48h, HCV inh)
CCC(=O)N1CCc2cc(S(=O)(=O)CCC(=O)O)ccc21	Pf growth 96h 7.4µM
OC(C#CCN1CCCCCC1)(c1ccccc1)c1cccnc1 (stereo unspecified)	Pf growth 96h 12µM, Pf growth 48h inconclusive
CCC(=O)N1CCCc2cc(S(=O)(=O)CCC(=O)Nc3ccccc3C)ccc21	Pf growth 96h 5.9µM
CCn1c(/C=C/c2cc(Br)ccc2O)nc2ccccc2c1=O	HCMV inh -93, Pf growth 48h 0.93µM, HCV inh inconclusive
COc1ccc(CNC(=O)C2CCN(S(=O)(=O)c3ccc4c(c3)CC(C)N4C(C)=O)CC2)cc1 (stereo unspecified)	Pf growth 96h 12µM, Pf growth 48h inconclusive, HCV inh inconclusive
CN(CC(=O)Nc1ccc(F)cc1)C(=O)COc1ccccc1Cc1ccccc1	Pf growth 96h 5.2µM, Pf growth 48h inconclusive
O=C(NCC(c1cccnc1)N1CCN(c2ccc(F)cc2)CC1)c1cccc(Cl)c1 (stereo unspecified)	Pf growth 48h 11.7µM, HCV inh 14.1µM
CCCN(CCC)S(=O)(=O)c1ccc(C(=O)N2CCC(=O)c3ccccc32)cc1	HCMV inh -60, Pf growth 48h inconclusive
Cc1cc(Cl)ccc1NC(=O)Cn1nc(C)c2c(C)n(-c3ccccc3)nc2c1=O	none (no result: Pf growth 96h, Pf growth 48h, HCV inh)
Cc1ncsc1C(=O)NCc1ccc(N2CCCC2=O)cc1	Pf growth 96h 4.7µM (no result: Pf growth 48h, HCV inh)
CCOc1ccc2nc3ccc4[nH]onc4c3c2c1	HCMV inh inconclusive, HCV inh 2.5µM (no result: Pf growth 96h, Pf growth 48h)
Cc1ccc2[nH]c(C)c(CC(=O)O)c2c1	Pf growth 48h inconclusive (no result: Pf growth 96h)
COc1ccccc1NC(=O)Nc1nn(C)c2cccc(OC)c12	Pf growth 96h 12µM, Pf growth 48h inconclusive
Cc1cccc(OCC(=O)Nc2cc(C)ccc2O)c1	Pf growth 96h inconclusive, Pf growth 48h 12µM, HCV inh inconclusive
COC(=O)/C(=C\c1ccc(O)cc1)c1nc2ccccc2[nH]1	none
Cc1ccccc1NC(=O)Cn1c(=O)n(Cc2ccc3c(c2)OCO3)c(=O)c2ccccc21	HCMV inh -61.4 (no result: Pf growth 96h, Pf growth 48h, HCV inh)
Cc1ccc(CCNC(=O)c2ccc3[nH]c(C)c(C)c3c2)cc1	none (no result: Pf growth 96h, Pf growth 48h, HCV inh)
Cc1ccc2nsnc2c1-n1c(C)nc2ccccc2c1=O	HCV inh inconclusive
CCCCc1c(C)c2cc(C)ccc2[nH]c1=O	none (no result: Pf growth 48h)
S=C(Nc1ccc(Cl)cc1)NC1CC2CCC(C1)N2Cc1ccccc1 (stereo unspecified)	HCMV inh inconclusive, Pf growth 48h 3.3µM, HCV inh inconclusive
O=C(NCC(c1cccnc1)N1CCN(c2ccccc2)CC1)OCc1ccccc1 (stereo unspecified)	Pf growth 48h 7.38µM
Cc1cc(C)cc(N(CC(=O)NCc2ccc(F)cc2)C(=O)CCC(=O)Nc2ccccn2)c1	Pf growth 48h 13µM
O=C(O)CCN1C(=O)C2C3c4ccccc4C(c4ccccc43)C2C1=O (stereo unspecified)	none
Cc1[nH]c2ccc(C(=O)NCCCN(C)C3CCCCC3)cc2c1C	HCMV inh -62, Pf growth 48h inconclusive
Cc1ccccc1NC(=O)Cn1c(=O)n(Cc2ccc3c(c2)OCO3)c(=O)c2oc3ccccc3c21	none (no result: Pf growth 96h, Pf growth 48h, HCV inh)
O=C(NCCn1cc(SCc2ccccc2F)c2ccccc21)c1cccs1	none (no result: Pf growth 96h, Pf growth 48h, HCV inh)
Cc1nn(-c2ccccc2)c(N)c1Sc1ccc([N+](=O)[O-])cc1	Pf growth 96h inconclusive
CC[N+](CC)(CC)CC[C@](O)(c1ccccc1)C1CCCCC1	Pf growth 96h 5.7µM, Pf growth 48h 6.4µM (no result: HCMV inh, HCV inh)
Cc1cc2oc(C(=O)Nc3ccc(S(=O)(=O)N(C)c4ccccc4)cc3)cc(=O)c2cc1C	none (no result: Pf growth 96h, Pf growth 48h, HCV inh)
CN1CCN(c2ccc(NC(=O)c3sc4ccccc4c3Cl)cc2)CC1	HCMV inh inconclusive, HCV inh inconclusive
O=c1c2ccccc2[nH]c(=S)n1-c1ccc2c(c1)OCO2	Pf growth 48h 12µM
COc1ccccc1-n1c(-c2ccccc2)c[nH]c1=S	Pf growth 96h inconclusive
CCCS(=O)(=O)c1c(S(=O)(=O)CCC)c2cc(C(C)(C)C)ccn2c1C(=O)c1ccc(OC)c(OC)c1	none (no result: Pf growth 96h, Pf growth 48h, HCV inh)
CC(C)(C)OC(=O)[C@H](Cc1ccccc1)NC(=O)c1nc[nH]c1C(=O)NC1CCN(C(=O)OC(C)(C)C)CC1	Pf growth 96h 3.3µM, Pf growth 48h 4.7µM
[O-][n+]1ccccc1C(O)CSc1ccccc1 (stereo unspecified)	none (no result: Pf growth 96h, Pf growth 48h, HCV inh)
Oc1ccc(Cl)cc1CNc1ccccn1	Pf growth 96h 10µM, Pf growth 48h inconclusive
CCc1ccc(Oc2c(C(F)(F)F)oc3c(CN4CCCC(C)C4)c(O)ccc3c2=O)cc1 (stereo unspecified)	none (no result: Pf growth 96h, Pf growth 48h, HCV inh)
COc1ccccc1-c1nc(S(=O)(=O)c2ccccc2)c(N2CCC(C)CC2)o1	none (no result: Pf growth 96h, Pf growth 48h, HCV inh)
Cc1ccccc1C(=O)N1CCN(c2ccc(NC(=O)c3ccc([N+](=O)[O-])o3)cc2)CC1	HCMV inh -98, Pf growth 48h inconclusive, HCV inh inconclusive
COc1ccc(Nc2cc(C(=O)NCc3ccccc3OC)c3ccccc3n2)cc1	none (no result: Pf growth 96h, Pf growth 48h, HCV inh)
N#CCN1C(=O)C2CCCN2c2ccc(S(=O)(=O)N3CCOCC3)cc21 (stereo unspecified)	Pf growth 48h inconclusive
CC(=O)N1c2ccc(S(=O)(=O)N3CCC(C(=O)Nc4ncccc4C)CC3)cc2CC1C (stereo unspecified)	Pf growth 96h inconclusive
CCn1c(/C=C/c2ccc(O)c(O)c2)nc2ccccc2c1=O	Pf growth 96h inconclusive, Pf growth 48h inconclusive
COc1ccc(C)cc1NC(=S)NC(C)c1ccc(OC)c(OC)c1 (stereo unspecified)	HCMV inh inconclusive, Pf growth 48h inconclusive, HCV inh 11µM
COc1cccc(-n2nnc(-c3nc(-c4ccccc4F)no3)c2C)c1	none (no result: Pf growth 96h, Pf growth 48h, HCV inh)
Cc1ccc2oc(-c3cc(NC(=O)CC(C)C)ccc3Cl)nc2c1	none (no result: Pf growth 96h, Pf growth 48h, HCV inh)
Cc1ccc(-n2nc(C(=O)N3CCN(c4ccccc4)CC3)c(=O)n(C)c2=O)cc1	none (no result: Pf growth 96h, Pf growth 48h, HCV inh)
COc1ccccc1Nc1nc(C)nc(N)c1S(=O)(=O)c1ccccc1	none (no result: Pf growth 96h, Pf growth 48h, HCV inh)
CCOc1cccc(/C=N/Nc2ccc(S(=O)(=O)N(CC)CC)cn2)c1O	Pf growth 96h 2.6µM, HCMV inh -100, Pf growth 48h 2.9µM, HCV inh inconclusive
Cc1ccc(CSc2ncc(Cl)c(C(=O)Oc3ccc(F)cc3)n2)cc1	none (no result: Pf growth 96h, Pf growth 48h, HCV inh)
COc1ccc(NC(=O)CN(C)S(=O)(=O)c2ccc3c(c2)CC(C)N3C(C)=O)c(OC)c1 (stereo unspecified)	Pf growth 96h 7.4µM, Pf growth 48h inconclusive, HCV inh inconclusive
CCC(=O)N1CCc2cc(S(=O)(=O)CCC(=O)NC3CCCCC3)ccc21	Pf growth 96h 2.6µM
